Our source for the growth values is PubChem BioAssay (NCI).

Test systems include NCI-H23 lung; NCI-H226 lung; NCI-H322M lung; HOP-62 NSCLC; NCI-H460 lung; HOP-92 NSCLC; 786-0 renal; COLO 205 colon; DU-145 prostate; K-562 leukemia; MALME-3M melanoma; MDA-MB-231 breast; RXF 393 renal; SF-268 CNS; SF-295 CNS; SF-539 CNS; M14 melanoma; A549/ATCC NSCLC; UACC-257 melanoma.
Holding throughout (assay): NCI-60 one-dose screen, 48 h (100 = growth as untreated, 0 = no growth, -100 = all killed)
Holding throughout (details): 10 µM unless noted

The panel holds about 83,000 compounds, 20% with a hit somewhere; the sample as a whole holds those more often.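 Each cell line was grown in a 96-well plate and treated with one concentration of compound for 48 hours. Values below 10 were considered active.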 A number with no mark means an inactive call. Calls of active or inactive are those of the source.

Take `N=C(N)c1ccc(-c2ccc(-c3ccco3)o2)cc1F`: the growth in the test on NCI-H23 lung is 56.2%; with NCI-H226 lung it was 67.4%; in the test on NCI-H322M lung it was -10.4% (active); in the test with HOP-62 NSCLC, 32.2%; with NCI-H460 lung, 0.478% (active); in the test with HOP-92 NSCLC it was -20% (active). Further, the growth was 4.8% (active) in the test on 786-0 renal; -93.4% (active) in the test on COLO 205 colon; 31.3% in the test with DU-145 prostate; 1.49% (active) in the test with K-562 leukemia; -68.2% (active) in the test with MALME-3M melanoma; 9.14% (active) in the test with MDA-MB-231 breast. The growth was 34.1% in the test with RXF 393 renal; 19.8% in the test on SF-268 CNS; -27% (active) with SF-295 CNS; 8.28% (active) in the test with SF-539 CNS; -65.9% (active) in the test on M14 melanoma.

Regarding `COc1cc2c(cc1OC)-c1cc(OC)c(OC)cc1C(CN(C)C)C2` (stereo unspecified), the growth with NCI-H23 lung was 51.8% [100 µM]; in the test on NCI-H226 lung, 18.4% [100 µM]; with NCI-H322M lung it was 38.9% [100 µM]; with HOP-62 NSCLC it was -57.2% [100 µM] (active); in the test with NCI-H460 lung it was 67.7% [100 µM]; with HOP-92 NSCLC, 21.4% [100 µM]. The growth was 16.9% [100 µM] in the test with 786-0 renal; 100% [100 µM] with COLO 205 colon; 45.3% [100 µM] with DU-145 prostate; 77.6% [100 µM] with K-562 leukemia; 44.1% [100 µM] in the test on MALME-3M melanoma; 39.7% [100 µM] in the test on MDA-MB-231 breast. Moreover, the growth in the test on RXF 393 renal is 41.6% [100 µM]; in the test on SF-268 CNS it was 39% [100 µM]; in the test on SF-295 CNS it was 4.33% [100 µM] (active); with M14 melanoma, 69.5% [100 µM].

`CCN(CC)CCCCCCCCNc1c2ccc(Cl)cc2nc2ccc(OC)cc12`: the growth is -43.8% (active) in the test with NCI-H23 lung; -21.4% (active) in the test on NCI-H226 lung; -39.2% (active) in the test on NCI-H322M lung; -67.8% (active) in the test on HOP-62 NSCLC; -51.6% (active) with NCI-H460 lung; -75.9% (active) in the test on HOP-92 NSCLC. The growth in the test on 786-0 renal is -88.8% (active); with COLO 205 colon it was -84.6% (active); in the test with DU-145 prostate, -66.6% (active); with K-562 leukemia, -39.3% (active); in the test with MALME-3M melanoma it was -65.6% (active); in the test on MDA-MB-231 breast it was -72.2% (active). Further, the growth in the test on RXF 393 renal is -92.8% (active); in the test with SF-268 CNS it was -73.2% (active); in the test on SF-295 CNS, -76% (active); in the test on SF-539 CNS, -82% (active); in the test with M14 melanoma, -82.4% (active).

With `COc1ccc(-c2cc(-c3cc4ccccc4oc3=O)n(-c3ccccc3)n2)cc1`, the growth in the test with NCI-H23 lung was 79.3%; in the test on NCI-H226 lung, 75.7%; in the test with NCI-H322M lung it was 78.1%; in the test with HOP-62 NSCLC it was 55.4%; in the test on NCI-H460 lung it was 95.3%; in the test with HOP-92 NSCLC it was 67%. Also, the growth in the test on 786-0 renal is -31.5% (active); in the test on COLO 205 colon, 66.3%; in the test on DU-145 prostate, 84%; in the test with K-562 leukemia it was 81.8%; with MALME-3M melanoma, 69.5%; with MDA-MB-231 breast, 60.1%. In addition, the growth with SF-268 CNS was 71.1%; with SF-295 CNS, 94.7%; with SF-539 CNS it was 33.8%; with M14 melanoma, 89%.

On to `CCCCCCCCCCCCCC`, for which the growth in the test with NCI-H23 lung is 92.5%; in the test with NCI-H226 lung, 106%; with NCI-H322M lung, 105%; in the test with HOP-62 NSCLC, 98.2%; in the test on NCI-H460 lung, 108%; in the test with HOP-92 NSCLC, 91.3%. Also, the growth was 99.4% with 786-0 renal; 108% in the test on COLO 205 colon; 135% in the test on DU-145 prostate; 113% in the test on K-562 leukemia; 113% in the test with MALME-3M melanoma; 112% in the test with RXF 393 renal. Moreover, the growth is 120% in the test on SF-268 CNS, 99.2% with SF-295 CNS, 109% with SF-539 CNS and 115% in the test on M14 melanoma.

Turning to `COc1ccc(/C=C/c2nc(NCCCN(C)C)c3ccccc3n2)cc1`, the growth in the test on NCI-H23 lung is 73.6%; with NCI-H226 lung it was 103%; in the test on NCI-H322M lung, 82.7%; in the test with HOP-62 NSCLC, 83.9%; with NCI-H460 lung, 33.2%; in the test on HOP-92 NSCLC, 0.889% (active). For the same compound, the growth was 91.2% with A549/ATCC NSCLC; 78% with 786-0 renal; 85.9% in the test on COLO 205 colon; 96.5% in the test on DU-145 prostate; -75.3% (active) in the test with K-562 leukemia; 25.9% with MALME-3M melanoma. Also, the growth was 18.7% in the test with MDA-MB-231 breast; 55% with SF-268 CNS; 65.8% in the test on SF-295 CNS; 47.5% with SF-539 CNS; 97.3% in the test with UACC-257 melanoma.

In the case of `O=[N+]([O-])c1ccc(Sc2nc(Cl)nc(NC3CCCC3)n2)cc1`, the growth was -70.2% [100 µM] (active) in the test with NCI-H23 lung; -44.4% [100 µM] (active) in the test on NCI-H226 lung; -92.2% [100 µM] (active) in the test with NCI-H322M lung; -78.9% [100 µM] (active) in the test on HOP-62 NSCLC; -51.1% [100 µM] (active) with NCI-H460 lung; -74.7% [100 µM] (active) in the test with HOP-92 NSCLC. Also, the growth is -83.5% [100 µM] (active) in the test with 786-0 renal; -61.5% [100 µM] (active) in the test on COLO 205 colon; -100% [100 µM] (active) in the test on DU-145 prostate; -32.1% [100 µM] (active) with K-562 leukemia; -80.9% [100 µM] (active) with MALME-3M melanoma; -90.3% [100 µM] (active) with MDA-MB-231 breast. In addition, the growth was -75.4% [100 µM] (active) in the test with RXF 393 renal, -93% [100 µM] (active) in the test on SF-268 CNS and -93.9% [100 µM] (active) with SF-295 CNS.

Take `Cc1cc2nc(CN)[nH]c2cc1C`: the growth in the test with NCI-H23 lung is 103%; in the test with NCI-H226 lung, 105%; in the test with NCI-H322M lung it was 107%; with HOP-62 NSCLC, 98.9%; in the test on NCI-H460 lung, 103%; in the test with HOP-92 NSCLC, 84%. Besides, the growth in the test with 786-0 renal was 97.4%; with COLO 205 colon, 104%; in the test with DU-145 prostate, 106%; with K-562 leukemia it was 102%; in the test on MALME-3M melanoma, 104%; in the test with MDA-MB-231 breast, 117%. For the same compound, the growth in the test on RXF 393 renal is 107%; in the test on SF-268 CNS it was 106%; with SF-295 CNS it was 98.1%; with SF-539 CNS it was 106%; in the test on M14 melanoma, 99.9%.

Regarding `COc1ccc(-n2nc(C(=O)Nc3ccc(F)cc3)nc2-c2cc(OC)c(OC)c(OC)c2)cc1`, the growth in the test on NCI-H23 lung is 92.7%; in the test on NCI-H226 lung, 79.3%; in the test with NCI-H322M lung, 78.5%; with HOP-62 NSCLC it was 87.8%; in the test with NCI-H460 lung, 98.4%; in the test with HOP-92 NSCLC, 91.2%. Further, the growth with 786-0 renal is 83.6%; in the test with COLO 205 colon, 102%; in the test with DU-145 prostate it was 111%; in the test with K-562 leukemia it was 83.7%; in the test with MALME-3M melanoma, 96.2%; in the test with MDA-MB-231 breast, 93.9%. Besides, the growth is 102% in the test with SF-268 CNS, 88.3% with SF-539 CNS and 110% in the test on M14 melanoma.
